In PMC12136788:
Substitutions are numbered along the chain they refer to. Whole data set: some 5,800 sequences, median “enrichment r” near 0.54, cut for the highest 2% near 16. Only a selection was taken, and the highest values are over-represented in it overall.

B1: chr19:42216679:42217007:-|CDS|ENSG00000160570|control|control|control (ssRNA)
RNA: GGGAGUUCUACAGUCCGACGAUCCUUUCUGCUGGAUGAGGCUCCUGGCGCCGCCGGAGGCUUAGCCCGGGCCCGCAGCGGCCUAGAGCUCCUGCUGGAGCUGGAGCGCCGCGGGCAGUGCGACGAGAGCAACCUGCGGCUGCUCAACAGAGGAUUGAGCAUCA
B2: chr1:111117940:111118053:-|3pUTR|ENSG00000156171|unk|total|mutant (ssRNA)
RNA: GGGAGUUCUACAGUCCGACGAUCAGGCUGACAGUAACACUGAUGAAUGCUGAUAAUCAGGAAACAUGAAAGAAGCCAUUUGACCGAUUAUUCUAAAGGAUAUCAUCAAGAAGACUAUUAAAAACACCUAUGCCUAUACUUUUUCAACAGAGGAUUGAGCAUCA
B3: chr8:76983344:76983445:-|CDS|ENSG00000164751|msi1|total|mutant (ssRNA)
RNA: GGGAGUUCUACAGUCCGACGAUCAGCCACCAGUGGCAAAGAAUGCGCUCUAUGUGGAGAGUGGCCCACCAUGCCUCACACCACCGGAUGUGAGCAUAUUUUCUGUUAUUUCUGUGCUAAGAGCCGUUUCUUAUUUGACGUGUACAACAGAGGAUUGAGCAUCA
B4: chr12:101746137:101746238:-|3pUTR|ENSG00000111670|msi1|total|mutant (ssRNA)
RNA: GGGAGUUCUACAGUCCGACGAUCGGUCCGUAAAUUAUUGCAGGCCACCUGUGUCUUUGUCAUACAUUCUUCUUGCUGUUGUUCCGUUUGUUUUUUUUCAAACAACCCUCUAAAAAUGUAAAAACCAUGUUCCGCUUGCAGCUGCAACAGAGGAUUGAGCAUCA
B5: ENSG00000070961:be:win_2001|CDS|ENSG00000070961|bound_else_gene|NA|bound_elsewhere_windowed (ssRNA)
RNA: GGGAGUUCUACAGUCCGACGAUCAAAUGAUAUUGUCACCGGCCUUACAUGCAUUGCUGUUGUGGGGAUUGAAGAUCCUGUGAGACCUGAGGUGCCAGAUGCAAUUAAAAAGUGUCAGAGGGCUGGAAUUACUGUGCGGAUGGUCAACAGAGGAUUGAGCAUCA
B6: ENSG00000145990:stop:overlap|stop_codon|ENSG00000145990|stop_codon|NA|stop_codon (ssRNA)
RNA: GGGAGUUCUACAGUCCGACGAUCUGAGCCCCGCCUACCUGAUCAGCGAGGCCAUGCGCCGCAGCAGGAUGUCCCUCUACUGUUAGCACAGAUUGAGAACCUCGGGGACUUGAGCCUUCUGCAGGGGAUGUCCACAGAGAGGGACAACAGAGGAUUGAGCAUCA
B7: chr9:124811826:124811928:+|3pUTR|ENSG00000185585|msi1|FALSE|unique (ssRNA)
RNA: GGGAGUUCUACAGUCCGACGAUCAAGAAAUUUUCUAGCCCAACUCCCUGUUUCAUGAAAGAGAAAAGAGGCUCAGAAAAGUUUAGAGAGCAGCUCAGUGUCACACUGGGAGCUGGGCACAGCCGAUCUCCUUCCAGAAGGGUUCAACAGAGGAUUGAGCAUCA
B8: chr6:53267885:53267986:-|3pUTR|ENSG00000012660|msi1_unk|total|mutant (ssRNA)
RNA: GGGAGUUCUACAGUCCGACGAUCUUUAAUGUAAAUCUAACCGUACUUGUAAUUUCUUUCUGCUCCGAAUCUAAAGAUGUGUUCCGAACCUCUUGUUUAAAAAUAACCGACUGCUUAUCAUAAAAUCACAUCUCACACAUUUGACAACAGAGGAUUGAGCAUCA
B9: chr4:110049619:110049852:-|3pUTR|ENSG00000170522|msi1|FALSE|unique (ssRNA)
RNA: GGGAGUUCUACAGUCCGACGAUCUUGUUCAAUGUGACAUAAUAGUAUUAUAAUUGGUUAAGUAGCUUAAUGAUUAGGCAAACUAGAUGAAAAGAUUAGGGGCUUCCACACUGCAUAGAUUACACGCACAUAGCCACGCAUACACAACAGAGGAUUGAGCAUCA
B10: chr4:110049619:110049852:-|3pUTR|ENSG00000170522|msi1|total|mutant (ssRNA)
RNA: GGGAGUUCUACAGUCCGACGAUCUUGUUCAAUGUGACAUAACCGUAUUAUAAUUGGUUAAGCCGCUUAAUGAUCCGGCAAACCCGAUGAAAAGAUCCGGGGCUUCCACACUGCACCGAUUACACGCACACCGCCACGCAUACACAACAGAGGAUUGAGCAUCA
B11: chr2:171983412:171983537:+|3pUTR|ENSG00000128708|unk|FALSE|unique (ssRNA)
RNA: GGGAGUUCUACAGUCCGACGAUCUGAUGACUUUAAUUUUAAAAUCUUGUGACAUUUUGCUUAUACUAAAAGUUAUCUAUCUUUAGUUGAAUAUUUUCUUUUGGAGAGAUUGUAUAUUUUAAAAUACUGUUUAGAGUUUAUGAGCAACAGAGGAUUGAGCAUCA
B12: chr9:14618660:14618761:-|3pUTR|ENSG00000175893|msi1|FALSE|unique (ssRNA)
RNA: GGGAGUUCUACAGUCCGACGAUCUUAGCUUUCCACAGGGAUUUCUUGAAAUGCUUUUGUUAUUAAACUCAAAAGGCAGUGAUUAGGAUGAAAUAAUUGUACAUAAUUUAUUUUAGUACUGACAGUGUUACAGAUUCUAAUUUACAACAGAGGAUUGAGCAUCA
B13: chr6:53267885:53267986:-|3pUTR|ENSG00000012660|msi1_unk|FALSE|overlapping (ssRNA)
RNA: B8 RNA with C40U, C41A, C64U, C65A, C83U, C84A, C106U, C107A
B14: ENSG00000198589:be:win_4601|CDS|ENSG00000198589|bound_else_gene|NA|bound_elsewhere_windowed (ssRNA)
RNA: GGGAGUUCUACAGUCCGACGAUCUGGCAGUAGUAUACUUUAUCUCUGUUCUUAUGGUCUCCAAGUACAGAGACAUUUUGGAACCCCAAAAUGAAAGGCAUAGCCAGUCAUGUACAGAAACUGGCAGUGAAAAUGAGAAUGUAUCAACAGAGGAUUGAGCAUCA
B15: chr4:17843545:17843646:+|3pUTR|ENSG00000109805|msi1|total|mutant (ssRNA)
RNA: GGGAGUUCUACAGUCCGACGAUCCUGUGCGCUUCCACGUUACUUUGGCCUGUAUUAAAGCAGCCGAGCAGCAUCAGUUAUUACCGUCCAGAAAAAGUGUGCAUCAGUCAGUCACACAGAUUUAUCACAAUCUGAGGUGGGCCUCAACAGAGGAUUGAGCAUCA
B16: chr8:22006149:22006250:+|3pUTR|ENSG00000130227|msi1|total|mutant (ssRNA)
RNA: GGGAGUUCUACAGUCCGACGAUCGAAUGUAUGAACUGGAGGAAGUUACUACAGUGGAAGGGUUCUUAAUAACAAGGUCUACCCCGCAUGAAGUAUUUAACAUUCUCCCAUCCCUUAAAAAAUAUACAUUUUUAUAAAAUGAAACAACAGAGGAUUGAGCAUCA
B17: chr6:145799413:145799514:-|3pUTR|ENSG00000118496|msi1|total|mutant (ssRNA)
RNA: GGGAGUUCUACAGUCCGACGAUCUUAUCUCACAUACUUACAACUCAACACACAGAGUGACCAUGUGCAGCUUUCUUUUUUGUCCGAUGCCACAUCCGAAGACUCAUCGCAGUGUGUUAUAUGACAGGACAAAGCAAAAACAAACAACAGAGGAUUGAGCAUCA
B18: chr11:46383557:46383658:+|3pUTR|ENSG00000110492|msi1_unk|FALSE|overlapping (ssRNA)
RNA: GGGAGUUCUACAGUCCGACGAUCCCACGCCCUCCCUCUCCCAGGCCCGAGAUGUGACCCACCAGUGCCUUCUGUCUGCUCGUUAGCUUUAAUCAAUCAUGCCCUGCCUUGUCCCUCUCACUCCCCAGCCCCACCCCUAAGUGCCAACAGAGGAUUGAGCAUCA
B19: ENSG00000066933:stop:overlap|stop_codon|ENSG00000066933|stop_codon|NA|stop_codon (ssRNA)
RNA: GGGAGUUCUACAGUCCGACGAUCAUAGCUCAGAGAAUUUGAAUAUGGAGUCUGAAUAUGCUAUCUCUGAGAAAUCAGAAGCUUAGCCCUUAGCUCCCUGAAGACAGCUGGCAAGUCUGAACCUUCCAGCAAGUUGCGAAAGCACAACAGAGGAUUGAGCAUCA
B20: chr1:235448940:235449205:-|3pUTR|ENSG00000162885|unk|FALSE|unique (ssRNA)
RNA: GGGAGUUCUACAGUCCGACGAUCAAUAGAGAAUUCCAUUAAAACUAGUCUUAUGACAGAUAUUAACUGUGUUCAGAUUUUAUUAGGCUAGCUAGUUUCUUUCUAUUUAAUAUUUAAAUCUUAUCAUGAAAUGCAGUGAUGAGCCAACAGAGGAUUGAGCAUCA
B21: chr4:124666837:124666938:-|3pUTR|ENSG00000151458|msi1|total|mutant (ssRNA)
RNA: GGGAGUUCUACAGUCCGACGAUCAAUGAUUUCUUGGCAGUUUAAAAAAAAUAUUUUACCGCCGUUCCGGGAGCUGCUUUAAGCCGUUUAAAUCUGGAUUUUCCCAGCCGAAUUCUUCUCAUCUCUGGCUAAACAUGUCAGAACCAACAGAGGAUUGAGCAUCA
B22: chr10:92030471:92030572:+|3pUTR|ENSG00000095564|unk|total|mutant (ssRNA)
RNA: GGGAGUUCUACAGUCCGACGAUCUAUUUUUUUAUUAACUAUUUAUUUGCCCGUUCCAUAAACCAGCUCUUUAACACCGCUUACCGUAAUUGAUAUUUUCUCCGAAUAAGUACAGAGCAAUAUAUCAUUAAAGGGCUAUGAAGGCAACAGAGGAUUGAGCAUCA
B23: chr4:124666837:124666938:-|3pUTR|ENSG00000151458|msi1|FALSE|unique (ssRNA)
RNA: B21 RNA with C58U, C59A, C61U, C62A, C66U, C67A, C83U, C84A, C107U, C108A
B24: chr13:32776882:32776983:+|3pUTR|ENSG00000083642|unk|total|mutant (ssRNA)
RNA: GGGAGUUCUACAGUCCGACGAUCAAAGUGUUUUGAAUUGUGUCUUAAUCUCUCCAUAUUCAACUAUUCUUCAUUUACAACAACCGUGACACCAGUAAUUAUGAGAGGCUGUCAUAUAUCAAAGCAGCUCAGGUGGGAUCAACACAACAGAGGAUUGAGCAUCA
B25: chr20:11926050:11926151:+|3pUTR|ENSG00000132640|msi1|FALSE|unique (ssRNA)
RNA: GGGAGUUCUACAGUCCGACGAUCAUGAAAUGGAAUGAAGGCUAAUAUGCUUGCUUUAUUUACUUUUGUAAUCUUGGAUUUUGUAGCUUUUAAAACUAGAAACCAUUGUUCUAACAAAGCAGGCAACUUUAUUCUAUAAACACACAACAGAGGAUUGAGCAUCA
B26: chr8:65707876:65707977:+|CDS|ENSG00000066855|unk|FALSE|unique (ssRNA)
RNA: GGGAGUUCUACAGUCCGACGAUCCCUGCUGCCCUCAUAGCAGAGGCUCUGAAAAAGAAAUUUGCUUAUCGGUAUCGAAGUGAUAGCCAAGAUGAAGUUGAAAAAGGAAUUCCAAAGUCUGAAUCAGAGGCCACCUCAGAGAGACAACAGAGGAUUGAGCAUCA
B27: ENSG00000107863:be:win_551|CDS|ENSG00000107863|bound_else_gene|NA|bound_elsewhere_windowed (ssRNA)
RNA: GGGAGUUCUACAGUCCGACGAUCAAGGCAACGAAGCUUAUAGCGGCAAUGCCCGCAAUAUACCUGAACCUCCACCAAUCUGCUAUCCCUGGCUGCCAUCUGCCCCAUCAGCCAUGGCACAGCCAGUUGAAAUAUCUCCUCCUGCAACAGAGGAUUGAGCAUCA
B28: chr10:92030471:92030572:+|3pUTR|ENSG00000095564|unk|FALSE|unique (ssRNA)
RNA: B22 RNA with C50U, C51A, C76U, C77A, C83U, C84A, C101U, C102A
B29: chr3:10101824:10101929:+|3pUTR|ENSG00000144554|unk|FALSE|unique (ssRNA)
RNA: GGGAGUUCUACAGUCCGACGAUCAAAAUCUCUGAGUCAUGAUUCUGGACUUUGGGAGCUAGUUUUGAAACUCUGAUUUAUUGUAGAACUUAGGCUUGUACCAAUUUUACAAAUAAAUUCUGUUCUAAGUUCUGCCUCAGUUGCCAACAGAGGAUUGAGCAUCA
B30: chr20:11926050:11926151:+|3pUTR|ENSG00000132640|msi1|total|mutant (ssRNA)
RNA: B25 RNA with U83C, A84C, U96C, A97C

Each binder was assayed against MSI1 full-length (mouse, UniProt Q61474 1-362) (assay: nsRBNS (natural sequence RNA bind-n-seq); RBNS binding buffer (assumed for nsRBNS): 25 mM Tris pH 7.5, 150 mM KCl, 3 mM MgCl2, 0.01% Triton X-100, 500 ug/ml BSA, 20 U/ml SUPERase-In, 4 C; UNK is unkempt and MSI1 is Musashi-1; names of the RNAs are library labels; protein concentration not given here; high values mean tight binding).
Chain of MSI1 full-length (Q61474 whole entry): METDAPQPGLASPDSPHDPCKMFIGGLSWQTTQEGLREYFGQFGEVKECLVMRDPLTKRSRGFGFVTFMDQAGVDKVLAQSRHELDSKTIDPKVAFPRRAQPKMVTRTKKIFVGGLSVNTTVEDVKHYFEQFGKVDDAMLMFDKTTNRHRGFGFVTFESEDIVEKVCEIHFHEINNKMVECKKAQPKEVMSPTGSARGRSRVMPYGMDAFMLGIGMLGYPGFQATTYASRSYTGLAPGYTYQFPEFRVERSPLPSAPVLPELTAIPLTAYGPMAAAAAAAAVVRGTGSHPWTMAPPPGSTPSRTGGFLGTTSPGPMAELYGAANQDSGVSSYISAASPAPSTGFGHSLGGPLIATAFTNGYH

Binder	binding signal
B1	0.233 enrichment R
B2	0.337 enrichment R
B3	0.344 enrichment R
B4	0.343 enrichment R
B5	0.416 enrichment R
B6	0.305 enrichment R
B7	0.831 enrichment R
B8	1.15 enrichment R
B9	43.1 enrichment R
B10	0.468 enrichment R
B11	3.32 enrichment R
B12	1.51 enrichment R
B13	26.6 enrichment R
B14	0.339 enrichment R
B15	0.782 enrichment R
B16	0.38 enrichment R
B17	0.363 enrichment R
B18	1.31 enrichment R
B19	16.9 enrichment R
B20	13.3 enrichment R
B21	0.225 enrichment R
B22	27.9 enrichment R
B23	23.2 enrichment R
B24	0.958 enrichment R
B25	1.07 enrichment R
B26	0.29 enrichment R
B27	0.51 enrichment R
B28	39.5 enrichment R
B29	0.376 enrichment R
B30	0.37 enrichment R
